Measured values: PubChem BioAssay (EPA / NIEHS)
“And” between values parts separate entries of the source, which are not always exact repeats. Equal values may be shown once. Inconclusive results are not listed. Where a structure was tested more than once in an assay, its records may differ in their call. The source made the active and inactive calls. How the source made its calls, unless noted: active means hit-call score of the fitted dose curve at least 0.9, where 1 is the maximum; inactive means score below 0.9.

Key:
[1] = read-out: Interleukin-8 (IL8), CXCL8 (gene 3576); assay: BSK_3C_IL8: BioMAP Diversity Plus: 3C Assay for Interleukin-8 (IL8) Biomarker Activity (AID 2283020); details: primary human endothelial cells (HUVEC); actives raise or lower the signal
Outline: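 Primary human umbilical vein endothelial cells (3C system) were exposed to test chemical for 24 h, then IL-8 was quantified by ELISA. Responses were fitted bidirectionally against DMSO vehicle as baseline.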

[2] = read-out: Monokine induced gamma interferon (MIG), CXCL9 (gene 4283); assay: BSK_3C_MIG: BioMAP Diversity Plus: 3C Assay for Monokine induced gamma interferon (MIG) Biomarker Activity (AID 2283021); details: primary human endothelial cells (HUVEC); actives raise or lower the signal;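 on AC50: MIG protein level measured by immunoassay in the treated endothelial cultures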
Outline: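 Primary human umbilical vein endothelial cells in the 3C system were exposed to chemical for 24 h, after which MIG was quantified by ELISA. Activity was fitted bidirectionally against DMSO as negative control and baseline.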

[3] = biological target: human Vitamin D Receptor (VDR), VDR (gene 7421) (UniProt P11473); assay: ATG_VDR_TRANS: Attagene TRANS-FACTORIAL HepG2 Assay for human Vitamin D Receptor (VDR) (AID 2283022; active means hit-call score of the fitted dose curve at least 0.9, where 1 is the maximum)
Chain of human Vitamin D Receptor (VDR), VDR (gene 7421) (P11473 whole entry, looked up, the tested form may be a part): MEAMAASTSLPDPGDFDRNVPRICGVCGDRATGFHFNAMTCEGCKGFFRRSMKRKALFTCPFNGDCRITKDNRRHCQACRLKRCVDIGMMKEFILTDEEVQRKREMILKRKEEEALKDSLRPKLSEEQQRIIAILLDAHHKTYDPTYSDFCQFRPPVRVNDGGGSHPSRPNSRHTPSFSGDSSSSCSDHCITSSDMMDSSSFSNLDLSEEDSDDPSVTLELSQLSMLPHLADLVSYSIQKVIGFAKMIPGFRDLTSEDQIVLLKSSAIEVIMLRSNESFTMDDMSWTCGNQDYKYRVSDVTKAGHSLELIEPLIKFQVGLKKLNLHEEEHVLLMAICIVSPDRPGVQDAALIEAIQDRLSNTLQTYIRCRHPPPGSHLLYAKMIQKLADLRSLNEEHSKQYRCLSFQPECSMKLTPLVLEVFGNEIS
Outline: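 RT-PCR/capillary electrophoresis read-out of reporter mRNA induction in transiently transfected HepG2; 24 h dosing; chimeric NR-Gal4 (TRANS format); gain-of-signal fit against DMSO baseline.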

[4] = BSK_3C_SRB: Viability Assessment in the BioMAP Diversity Plus: 3C Assay (AID 2283023); details: primary human endothelial cells (HUVEC);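 further: cells read 24 h after compound dosing; fitted both ways against DMSO so a hit may be signal rise or drop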
Outline: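 HUVEC, 24 h post-dose; 10% TCA fix, 0.1% SRB stain, A560 nm. Bidirectional curve fit vs DMSO negative control.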

[5] = read-out: Matrix Metallopeptidase 1 (MMP1), MMP1 (gene 4312); assay: BSK_BE3C_MMP1: BioMAP Diversity Plus: BE3C Assay for Matrix Metallopeptidase 1 (MMP1) Biomarker Activity (AID 2283024); details: primary human bronchial epithelial cells; actives raise or lower the signal
Outline: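 Primary human bronchial epithelial cells were dosed with test chemicals, and MMP1 levels were measured by ELISA 24 h later. Data were fitted bidirectionally against DMSO as the negative control and activity baseline.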

[6] = read-out: Pselectin, SELP (gene 6403); assay: BSK_4H_Pselectin: BioMAP Diversity Plus: 4H Assay for Pselectin Biomarker Activity (AID 2283026); details: primary human endothelial cells (HUVEC); actives raise or lower the signal
Outline: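 Primary human umbilical vein endothelial cells were exposed to test chemical for 24 h, then cell-surface P-selectin was quantified by ELISA. Activity was fitted bidirectionally against DMSO as negative control and baseline.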

[7] = BSK_BE3C_SRB: Viability Assessment in the BioMAP Diversity Plus: BE3C Assay (AID 2283028); details: primary human bronchial epithelial cells
Outline: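 Primary human bronchial epithelium; chemical dosing, 24 h; 10% TCA fix, 0.1% SRB stain, A560; bidirectional fit vs DMSO baseline.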

[8] = read-out: Thrombomodulin, THBD (gene 7056); assay: BSK_3C_Thrombomodulin: BioMAP Diversity Plus: 3C Assay for Thrombomodulin Biomarker Activity (AID 2283029); details: primary human endothelial cells (HUVEC); actives raise or lower the signal
Outline: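 Primary human umbilical vein endothelial cells (3C system) were exposed to chemical for 24 h, then thrombomodulin levels were measured by ELISA. Activity was fitted bidirectionally against the DMSO negative control as baseline.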

[9] = read-out: Urokinase-type plasminogen activator receptor (uPAR), PLAUR (gene 5329); assay: BSK_4H_uPAR: BioMAP Diversity Plus: 4H Assay for Urokinase-type plasminogen activator receptor (uPAR) Biomarker Activity (AID 2283030); details: primary human endothelial cells (HUVEC); actives raise or lower the signal
Outline: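 HUVEC, 24 h post-dose; uPAR by ELISA; bidirectional fit vs DMSO baseline.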

[10] = read-out: Vascular endothelial growth factor receptor 2 (Homo sapiens) (UniProt P35968); assay: BSK_4H_VEGFRII: BioMAP Diversity Plus: 4H Assay for Vascular endothelial growth factor receptor 2 (VEGFR2) Biomarker Activity (AID 2283031); details: primary human endothelial cells (HUVEC); actives raise or lower the signal;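 on AC50: cell-surface VEGFR2 protein level quantified by ELISA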
Outline: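 HUVEC (human primary), 4H system; 24 h post-dose; VEGFRII by ELISA; bidirectional curve fit vs DMSO baseline; gain or loss of signal scored.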

[11] = read-out: Human Leukocyte Antigen - DR isotype (HLADR), HLA-DRA (gene 3122); assay: BSK_BE3C_HLADR: BioMAP Diversity Plus: BE3C Assay for Human Leukocyte Antigen - DR isotype (HLADR) Biomarker Activity (AID 2283032); details: primary human bronchial epithelial cells; actives raise or lower the signal
Outline: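 Human primary bronchial epithelial cells in the BE3C system were exposed to chemicals for 24 h, after which HLA-DR levels were quantified by ELISA. Activity was fitted bidirectionally, gain or loss of signal, against DMSO as negative control and baseline.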

[12] = read-out: Vascular cell adhesion molecule 1 (VCAM1), VCAM1 (gene 7412); assay: BSK_4H_VCAM1: BioMAP Diversity Plus: 4H Assay for Vascular cell adhesion molecule 1 (VCAM1) Biomarker Activity (AID 2283033); details: primary human endothelial cells (HUVEC); actives raise or lower the signal
Outline: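 Primary human umbilical vein endothelial cells were exposed to chemicals for 24 h, after which VCAM-1 was quantified by ELISA. Responses were fitted bidirectionally against DMSO as negative control and activity baseline.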

[13] = read-out: Interferon-gamma inducible Protein 10 (IP10), CXCL10 (gene 3627); assay: BSK_BE3C_IP10: BioMAP Diversity Plus: BE3C Assay for Interferon-gamma inducible Protein 10 (IP10) Biomarker Activity (AID 2283034); details: primary human bronchial epithelial cells; actives raise or lower the signal
Outline: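 Human primary bronchial epithelial cells were exposed to chemicals for 24 hours, after which IP-10 levels were measured by ELISA. Data were fitted bidirectionally against DMSO, which served as the negative control and activity baseline.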

[14] = read-out: Monokine induced gamma interferon (MIG), CXCL9 (gene 4283); assay: BSK_BE3C_MIG: BioMAP Diversity Plus: BE3C Assay for Monokine induced gamma interferon (MIG) Biomarker Activity (AID 2283035); details: primary human bronchial epithelial cells; actives raise or lower the signal
Outline: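 MIG level was determined by ELISA after 24 h chemical treatment of primary human bronchial epithelial cells. Values were fitted bidirectionally with DMSO as the negative control and activity baseline.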

[15] = read-out: Plasminogen activator inhibitor-1 (PAI1), SERPINE1 (gene 5054); assay: BSK_BE3C_PAI1: BioMAP Diversity Plus: BE3C Assay for Plasminogen activator inhibitor-1 (PAI1) Biomarker Activity (AID 2283037); details: primary human bronchial epithelial cells; actives raise or lower the signal
Outline: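 Human primary bronchial epithelial cells were exposed to chemical for 24 h, then PAI-1 was quantified by ELISA. Activity was fitted bidirectionally relative to the DMSO negative control baseline.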

[16] = read-out: urokinase plasminogen activator (uPA), PLAU (gene 5328); assay: BSK_BE3C_uPA: BioMAP Diversity Plus: BE3C Assay for urokinase plasminogen activator (uPA) Biomarker Activity (AID 2283038); details: primary human bronchial epithelial cells; actives raise or lower the signal
Outline: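 ELISA read-out of uPA in human lung primary bronchial epithelial cultures, 24 h post-dosing. Gain or loss of signal fitted bidirectionally relative to DMSO baseline; cytotoxicity checked in parallel cultures via SRB total protein stain.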

[17] = read-out: Urokinase-type plasminogen activator receptor (uPAR), PLAUR (gene 5329); assay: BSK_BE3C_uPAR: BioMAP Diversity Plus: BE3C Assay for Urokinase-type plasminogen activator receptor (uPAR) Biomarker Activity (AID 2283039); details: primary human bronchial epithelial cells; actives raise or lower the signal;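 further: uPAR protein level measured by ELISA on the cells; cells exposed to compound for one day before measurement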
Outline: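 Primary human bronchial epithelial cells were dosed with chemical and harvested 24 h later; uPAR was quantified by ELISA. Activity was fitted bidirectionally against DMSO as negative control and baseline.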

[18] = BSK_3C_Vis: BioMAP Diversity Plus: 3C Assay for Morphology Visualization (AID 2283025); details: primary human endothelial cells (HUVEC);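 further: fitted both ways so gain or loss versus DMSO counts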
Outline: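 Human umbilical vein endothelial cells in the 3C system were imaged by light microscopy 24 h after chemical dosing to record cell morphology. Activity was fitted bidirectionally against DMSO as negative control and baseline; the endpoint serves as a background control.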

[19] = read-out: Transforming growth factor beta 1 (TGFb1), TGFB1 (gene 7040); assay: BSK_BE3C_TGFb1: BioMAP Diversity Plus: BE3C Assay for Transforming growth factor beta 1 (TGFb1) Biomarker Activity (AID 2283036); details: primary human bronchial epithelial cells; actives raise or lower the signal
Outline: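 Human primary bronchial epithelial cells (BE3C system) were dosed with chemical and TGF-b1 levels measured by ELISA at 24 h. Activity was fitted bidirectionally relative to DMSO negative control as baseline.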

[20] = BSK_4H_SRB: Viability Assessment in the BioMAP Diversity Plus: 4H Assay (AID 2283027); details: primary human endothelial cells (HUVEC);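 further: cells exposed to compound for 24 h before staining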
Outline: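 Absorbance at 560 nm of SRB-stained total protein served as the viability read-out in confluent primary human umbilical vein endothelium 24 h after chemical treatment. Curves were fitted bidirectionally against DMSO as negative control.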

Measured: AC50

O=C(O)C(F)(F)C(F)(F)C(F)(F)C(F)(F)C(=O)O
not listed: [18] | [19] | [20]
inactive: all other assays above

CCc1cccc(C)c1N(C(=O)CS(=O)(=O)O)C(C)COC (stereo not given)
not listed: [5] | [20]
inactive: all other assays above

CCNc1nc(NC(C)(C)C)nc(OC)n1
inactive: all assays above

CCCCCC1=CCCC1=O
not listed: [5] | [20]
inactive: all other assays above

COc1ccc(C(=O)/C(Br)=C\C(=O)O)cc1
inactive: [3] | [4] | [5] | [7] | [10] | [14] | [19] | [15] | [16] | [17]
active: [1] 20 µM and 25.9 µM | [2] 35.3 µM and 34.3 µM | [18] 37.4 µM and 37.5 µM | [6] 6.04 µM and 16.3 µM | [8] 34.9 µM and 35.4 µM | [9] 32.5 µM and 32.2 µM | [10] 29.8 µM | [11] 26.8 µM and 20 µM | [12] 22.1 µM and 20 µM | [13] 20 µM | [14] 28.8 µM | [19] 8.23 µM | [15] 8.24 µM | [16] 20 µM

CC/C=C\CCOC(=O)c1ccccc1O
active: [1] 34.7 µM | [4] 29.9 µM | [18] 37.1 µM | [6] 12.4 µM | [9] 21.1 µM | [10] 20 µM | [11] 20 µM | [12] 25.1 µM
not listed: [5] | [20]
inactive: all other assays above
